Measurements reported in the supplement of paper PMC5919970.
Where a name gives a salt, the structure may show the parent alone. In all, about 2,000 compounds were measured (“fractional viability relative to vehicle”: median about 0.92, lowest 2% from about 0.11 on). Many of the other results were omitted from the sample, so the lowest values are more common in it than they were.

Test system: TYKNU
Assay: fractional viability relative to vehicle; TYKNU is a high-grade serous ovarian cancer line; higher = less growth inhibition
Conditions: 72 h, genotype: OPA1 knockout (sgOPA1 #2)
Method in brief: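 Drug treatment lasted 72 h, with cells grown at 37 °C in 5% CO2 in RPMI 1640 supplemented with 10% FBS. Beforehand, TYKNU control cells or their lentiCRISPRv2 knockout derivatives had been seeded at 500 cells per well into drug-stamped 384-well plates carrying a ~2100-compound library at 2 or 10 μM, in duplicate. Viability came from Cell Titer Glo luminescence, with averaged duplicate treatment wells normalised to duplicate control wells in the same plate position.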

Q: For `Cc1cc(C(O)=C2C(=O)C(=O)N(CCCN3CCOCC3)C2c2ccncc2)ccc1OCc1ccccc1` (centres undefined), which fractional viability (2uM) is on record?
A: Its fractional viability is 0.973.

Q: What about the fractional viability (10uM) of the same compound?
A: The fractional viability was 0.814.

Q: With `CCCCc1oc2ccc(NS(C)(=O)=O)cc2c1C(=O)c1ccc(OCCCN(CCCC)CCCC)cc1` [Dronedarone HCl] as the compound, how does the fractional viability (2uM) read?
A: Its fractional viability is 0.835.

Q: And the fractional viability (10uM)?
A: Its fractional viability is 0.106.

Q: `CC(C)(C)NS(=O)(=O)c1cncc(-c2cc(F)c3nc(N)nn3c2)c1` was tested. Which fractional viability (2uM) did it give?
A: Its fractional viability is 1.04.

Q: What about the fractional viability (10uM) of the same compound?
A: Its fractional viability is 1.06.

Q: For `CCCCCCCCc1ccc(CCC(N)(CO)CO)cc1` [Fingolimod (FTY720) HCl], which fractional viability (2uM) is on record?
A: Its fractional viability is 1.08.

Q: And the fractional viability (10uM)?
A: Its fractional viability is 0.0752.

Q: For `Cc1cc(C)cc(C(=O)NOCCCCCC(=O)NO)c1`, which fractional viability (2uM) is on record?
A: The fractional viability was 0.355.

Q: What about the fractional viability (10uM) of the same compound?
A: The fractional viability was 0.188.

Q: For `Clc1ccc(C(Cn2ccnc2)OCc2ccc(Sc3ccccc3)cc2)c(Cl)c1` (centres undefined) [Fenticonazole Nitrate], which fractional viability (2uM) is on record?
A: The fractional viability was 0.933.

Q: What about the fractional viability (10uM) of the same compound?
A: The fractional viability was 0.911.

Q: For `Cc1ccc(C(=O)Nc2ccc(CN3CCN(C)CC3)c(C(F)(F)F)c2)cc1C#Cc1cnc2[nH]ncc2c1`, which fractional viability (2uM) is on record?
A: Its fractional viability is 0.589.

Q: And the fractional viability (10uM)?
A: The fractional viability was 0.115.

Q: `COCCOc1nc(-c2ccc(Cl)c(Cl)c2)n(-c2ccc(NC(=O)CCl)cc2)n1` [MI-2 (MALT1 inhibitor)] was tested. Which fractional viability (2uM) did it give?
A: The fractional viability was 1.

Q: And the fractional viability (10uM)?
A: The fractional viability was 0.952.

Q: How did the fractional viability (2uM) turn out when `Cc1ccc(-n2sc(=O)n(Cc3ccc(F)cc3)c2=O)cc1` was run?
A: Its fractional viability is 0.801.

Q: What about the fractional viability (10uM) of the same compound?
A: The fractional viability was 0.457.

Q: What does the source list for `CC(C)(C)c1ccc(S(=O)(=O)/C=C/C#N)cc1`?
A: fractional viability (2uM): 0.357; fractional viability (10uM): 0.0658

Q: Which fractional viability (2uM) does the source give for `Cc1cc(C)nc(SCC(=O)Nc2ncc(Cc3cccc4ccccc34)s2)n1` here?
A: The fractional viability was 0.904.

Q: And the fractional viability (10uM)?
A: The fractional viability was 0.931.

Q: How did the fractional viability (2uM) turn out when `Cc1cc([N+](=O)[O-])ccc1NS(=O)(=O)c1cc(Cl)ccc1Cl` was run?
A: The fractional viability was 0.656.

Q: What about the fractional viability (10uM) of the same compound?
A: Its fractional viability is 0.476.

Q: How did the fractional viability (2uM) turn out when `N#CC(=C(/N)Sc1ccccc1N)/C(C#N)=C(\N)Sc1ccccc1N` was run?
A: Its fractional viability is 1.36.

Q: What about the fractional viability (10uM) of the same compound?
A: Its fractional viability is 1.25.

Q: How did the fractional viability (2uM) turn out when `CN(C)C(=O)c1ccc(S(=O)(=O)c2ccc(NC(=O)[C@@](C)(O)C(F)(F)F)c(Cl)c2)cc1` was run?
A: Its fractional viability is 0.83.

Q: What about the fractional viability (10uM) of the same compound?
A: The fractional viability was 0.753.

Q: Which fractional viability (2uM) does the source give for `CN(C)Cc1cccc(N/C(=C2\C(=O)Nc3cc(C(N)=O)ccc32)c2ccccc2)c1` here?
A: Its fractional viability is 0.93.

Q: What about the fractional viability (10uM) of the same compound?
A: Its fractional viability is 0.993.

Q: For `COc1cccc(-n2c(=O)[nH]c3cc(Cl)n(-c4ccc(-c5cccc(OC)c5O)cc4)c3c2=O)c1`, which fractional viability (2uM) is on record?
A: The fractional viability was 0.827.

Q: What about the fractional viability (10uM) of the same compound?
A: Its fractional viability is 0.807.

Q: Which fractional viability (2uM) does the source give for `CS(=O)(=O)c1ccc(-c2nnc(/C=C/c3nnc(-c4ccc(C#N)cc4)o3)n2-c2ccccc2Cl)nc1` here?
A: The fractional viability was 1.11.

Q: What about the fractional viability (10uM) of the same compound?
A: Its fractional viability is 1.03.

Q: How did the fractional viability (2uM) turn out when `COc1cc(Nc2c(C#N)cnc3cc(OCCCN4CCN(C)CC4)c(OC)cc23)c(Cl)cc1Cl` [Bosutinib (SKI-606)] was run?
A: The fractional viability was 0.995.

Q: And the fractional viability (10uM)?
A: The fractional viability was 0.284.

Q: With `CC(CNC(=O)c1cccnc1)NC(=O)c1cccnc1` (centres undefined) [Nicaraven] as the compound, how does the fractional viability (2uM) read?
A: The fractional viability was 0.886.

Q: And the fractional viability (10uM)?
A: The fractional viability was 0.93.

Q: What does the source list for `COc1cc2c(cc1OC)CN(CCc1ccc(NC(=O)c3cc(OC)c(OC)cc3NC(=O)c3cnc4ccccc4c3)cc1)CC2` [Tariquidar]?
A: fractional viability (2uM): 0.891; fractional viability (10uM): 0.459

Q: `C=CC(=O)N1C/C(=C\c2ccc([N+](=O)[O-])cc2)C(=O)/C(=C/c2ccc([N+](=O)[O-])cc2)C1` was tested. Which fractional viability (2uM) did it give?
A: The fractional viability was 0.0989.

Q: What about the fractional viability (10uM) of the same compound?
A: The fractional viability was 0.111.

Q: Which fractional viability (2uM) does the source give for `Cc1cc(C)c(CNC(=O)c2cc(-c3ccc(N4CCN(C)CC4)nc3)cc3c2c(C)cn3C(C)C)c(=O)[nH]1` here?
A: Its fractional viability is 0.878.

Q: What about the fractional viability (10uM) of the same compound?
A: The fractional viability was 0.945.
